According to ChEMBL document CHEMBL1961873, “Compounds: GSK PKIS; Assays: Nanosyn kinase panel” (2012):

Experiments:
[1] = target: T1, Ephrin type-B receptor 2 (Homo sapiens) (UniProt P29323); conditions: at 1 µM
T1 sequence (whole entry): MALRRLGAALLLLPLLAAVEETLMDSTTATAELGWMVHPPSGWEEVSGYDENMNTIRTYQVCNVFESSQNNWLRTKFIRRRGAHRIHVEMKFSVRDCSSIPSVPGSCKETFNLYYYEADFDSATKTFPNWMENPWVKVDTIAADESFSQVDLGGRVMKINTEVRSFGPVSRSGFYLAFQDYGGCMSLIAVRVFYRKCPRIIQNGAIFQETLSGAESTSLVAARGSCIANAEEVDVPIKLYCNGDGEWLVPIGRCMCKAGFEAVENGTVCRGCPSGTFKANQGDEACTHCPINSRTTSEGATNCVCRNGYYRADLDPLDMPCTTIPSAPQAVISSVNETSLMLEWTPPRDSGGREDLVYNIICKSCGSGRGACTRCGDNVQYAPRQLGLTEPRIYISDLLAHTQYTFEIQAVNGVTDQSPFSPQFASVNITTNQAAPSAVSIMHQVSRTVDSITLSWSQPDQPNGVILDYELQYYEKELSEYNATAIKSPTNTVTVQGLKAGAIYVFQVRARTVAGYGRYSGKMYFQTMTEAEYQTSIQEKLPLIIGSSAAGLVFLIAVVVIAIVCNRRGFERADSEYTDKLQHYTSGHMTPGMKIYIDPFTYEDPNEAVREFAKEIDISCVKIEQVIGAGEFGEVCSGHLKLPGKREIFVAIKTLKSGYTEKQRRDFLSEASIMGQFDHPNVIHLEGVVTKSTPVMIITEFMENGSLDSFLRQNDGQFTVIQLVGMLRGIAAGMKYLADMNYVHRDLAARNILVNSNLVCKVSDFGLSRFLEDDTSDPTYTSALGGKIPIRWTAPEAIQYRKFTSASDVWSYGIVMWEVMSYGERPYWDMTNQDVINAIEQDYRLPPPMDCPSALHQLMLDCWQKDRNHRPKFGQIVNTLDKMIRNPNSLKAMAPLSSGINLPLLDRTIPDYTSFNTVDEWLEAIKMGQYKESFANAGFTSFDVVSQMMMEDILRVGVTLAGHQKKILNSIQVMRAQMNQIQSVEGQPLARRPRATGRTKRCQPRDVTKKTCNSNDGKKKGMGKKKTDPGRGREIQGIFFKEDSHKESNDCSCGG

[2] = target: T2, Ephrin type-B receptor 3 (Homo sapiens) (UniProt P54753); conditions: at 0.1 µM
T2 sequence (whole entry): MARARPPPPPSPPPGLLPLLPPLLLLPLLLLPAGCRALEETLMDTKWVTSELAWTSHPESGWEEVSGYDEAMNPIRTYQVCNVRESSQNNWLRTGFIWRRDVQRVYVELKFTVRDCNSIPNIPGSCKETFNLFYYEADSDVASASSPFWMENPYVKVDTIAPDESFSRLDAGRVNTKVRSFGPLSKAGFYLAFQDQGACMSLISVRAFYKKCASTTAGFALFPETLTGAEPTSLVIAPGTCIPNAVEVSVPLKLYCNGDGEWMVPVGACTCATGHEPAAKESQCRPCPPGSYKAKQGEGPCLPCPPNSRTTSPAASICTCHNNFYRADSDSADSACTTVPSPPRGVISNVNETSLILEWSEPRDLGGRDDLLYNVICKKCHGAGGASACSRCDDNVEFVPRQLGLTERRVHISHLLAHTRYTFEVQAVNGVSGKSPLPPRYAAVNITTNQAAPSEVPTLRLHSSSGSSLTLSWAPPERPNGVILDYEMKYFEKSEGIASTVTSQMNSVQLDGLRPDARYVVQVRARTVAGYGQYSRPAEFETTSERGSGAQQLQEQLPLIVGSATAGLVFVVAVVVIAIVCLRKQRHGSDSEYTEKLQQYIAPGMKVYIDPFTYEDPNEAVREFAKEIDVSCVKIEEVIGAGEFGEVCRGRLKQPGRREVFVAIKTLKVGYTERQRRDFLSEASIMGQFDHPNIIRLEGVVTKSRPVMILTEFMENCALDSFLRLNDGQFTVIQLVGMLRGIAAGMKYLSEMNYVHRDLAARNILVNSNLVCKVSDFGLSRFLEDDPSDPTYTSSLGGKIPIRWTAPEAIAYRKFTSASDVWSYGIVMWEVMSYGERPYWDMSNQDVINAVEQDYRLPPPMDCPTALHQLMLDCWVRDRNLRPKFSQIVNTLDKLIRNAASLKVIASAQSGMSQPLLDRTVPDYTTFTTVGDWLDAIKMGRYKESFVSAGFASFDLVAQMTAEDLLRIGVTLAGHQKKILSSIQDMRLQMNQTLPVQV

[3] = target: T2, Ephrin type-B receptor 3 (Homo sapiens); conditions: at 1 µM
[4] = target: T3, Ephrin type-B receptor 4 (Homo sapiens) (UniProt P54760); conditions: at 0.1 µM
T3 sequence (whole entry): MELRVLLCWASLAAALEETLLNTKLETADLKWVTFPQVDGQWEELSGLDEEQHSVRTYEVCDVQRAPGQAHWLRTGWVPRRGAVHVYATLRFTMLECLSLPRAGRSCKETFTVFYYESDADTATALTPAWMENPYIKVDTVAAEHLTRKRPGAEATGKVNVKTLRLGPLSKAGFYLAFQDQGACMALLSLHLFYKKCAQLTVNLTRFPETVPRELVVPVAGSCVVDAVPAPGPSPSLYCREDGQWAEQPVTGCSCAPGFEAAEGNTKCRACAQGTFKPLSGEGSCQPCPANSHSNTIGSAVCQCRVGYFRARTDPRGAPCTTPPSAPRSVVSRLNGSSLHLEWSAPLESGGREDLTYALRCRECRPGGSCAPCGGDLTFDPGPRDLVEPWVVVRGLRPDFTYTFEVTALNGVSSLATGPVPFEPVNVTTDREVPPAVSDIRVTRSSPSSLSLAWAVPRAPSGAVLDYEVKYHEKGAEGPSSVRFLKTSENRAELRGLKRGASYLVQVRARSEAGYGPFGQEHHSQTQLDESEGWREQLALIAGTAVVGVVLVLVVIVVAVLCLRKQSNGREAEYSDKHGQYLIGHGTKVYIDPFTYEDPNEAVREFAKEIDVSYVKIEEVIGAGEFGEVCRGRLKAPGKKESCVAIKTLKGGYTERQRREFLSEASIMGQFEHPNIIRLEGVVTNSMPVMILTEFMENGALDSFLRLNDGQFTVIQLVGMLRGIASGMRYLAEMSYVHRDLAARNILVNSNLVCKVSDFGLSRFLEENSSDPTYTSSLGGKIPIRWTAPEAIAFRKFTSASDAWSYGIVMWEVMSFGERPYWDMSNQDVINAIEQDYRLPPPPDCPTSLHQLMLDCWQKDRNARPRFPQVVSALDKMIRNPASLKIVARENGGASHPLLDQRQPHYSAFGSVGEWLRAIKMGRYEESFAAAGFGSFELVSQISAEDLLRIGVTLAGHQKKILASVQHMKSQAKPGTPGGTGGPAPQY

[5] = target: T3, Ephrin type-B receptor 4 (Homo sapiens); conditions: at 1 µM
[6] = target: Receptor tyrosine-protein kinase erbB-2 (Homo sapiens) (UniProt P04626); conditions: at 0.1 µM
[7] = target: Receptor tyrosine-protein kinase erbB-2 (Homo sapiens) (UniProt P04626); conditions: at 1 µM
[8] = target: Receptor tyrosine-protein kinase erbB-4 (Homo sapiens) (UniProt Q15303); conditions: at 0.1 µM
Receptor tyrosine-protein kinase erbB-4 (Homo sapiens), sequence (Q15303 whole entry): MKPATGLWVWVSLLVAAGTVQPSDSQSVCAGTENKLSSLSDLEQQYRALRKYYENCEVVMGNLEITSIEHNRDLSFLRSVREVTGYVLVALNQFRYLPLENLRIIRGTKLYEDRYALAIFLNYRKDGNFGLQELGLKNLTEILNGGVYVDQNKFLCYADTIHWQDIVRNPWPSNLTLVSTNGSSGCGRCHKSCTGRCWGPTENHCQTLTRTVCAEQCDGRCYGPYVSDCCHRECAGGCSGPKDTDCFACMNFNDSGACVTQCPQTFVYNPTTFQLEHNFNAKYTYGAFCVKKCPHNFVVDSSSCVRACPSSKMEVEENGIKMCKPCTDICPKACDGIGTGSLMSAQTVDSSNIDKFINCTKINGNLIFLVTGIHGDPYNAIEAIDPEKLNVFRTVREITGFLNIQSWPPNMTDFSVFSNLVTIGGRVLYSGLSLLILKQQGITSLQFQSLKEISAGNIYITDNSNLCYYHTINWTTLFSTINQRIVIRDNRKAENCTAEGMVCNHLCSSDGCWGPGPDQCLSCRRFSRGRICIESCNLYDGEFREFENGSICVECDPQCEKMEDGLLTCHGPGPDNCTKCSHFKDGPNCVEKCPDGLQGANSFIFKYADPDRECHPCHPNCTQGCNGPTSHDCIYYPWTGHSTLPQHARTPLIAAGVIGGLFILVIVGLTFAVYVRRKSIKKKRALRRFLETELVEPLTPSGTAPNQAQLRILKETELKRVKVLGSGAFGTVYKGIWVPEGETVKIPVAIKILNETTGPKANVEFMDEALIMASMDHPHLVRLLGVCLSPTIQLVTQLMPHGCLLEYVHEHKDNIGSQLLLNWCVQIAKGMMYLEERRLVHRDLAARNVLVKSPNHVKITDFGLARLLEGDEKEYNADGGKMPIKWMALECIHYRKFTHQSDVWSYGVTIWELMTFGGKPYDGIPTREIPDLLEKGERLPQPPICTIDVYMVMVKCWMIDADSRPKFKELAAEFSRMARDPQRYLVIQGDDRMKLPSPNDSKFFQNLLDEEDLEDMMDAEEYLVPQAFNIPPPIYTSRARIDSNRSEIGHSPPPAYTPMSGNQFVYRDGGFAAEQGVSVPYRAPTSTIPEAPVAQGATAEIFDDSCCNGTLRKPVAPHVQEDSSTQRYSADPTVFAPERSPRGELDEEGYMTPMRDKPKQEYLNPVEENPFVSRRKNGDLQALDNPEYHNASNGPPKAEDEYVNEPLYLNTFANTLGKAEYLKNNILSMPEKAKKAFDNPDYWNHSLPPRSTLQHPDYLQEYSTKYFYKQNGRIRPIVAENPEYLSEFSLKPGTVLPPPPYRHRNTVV

[9] = target: Receptor tyrosine-protein kinase erbB-4 (Homo sapiens) (UniProt Q15303); conditions: at 1 µM
[10] = target: Tyrosine-protein kinase Fer (Homo sapiens) (UniProt P16591); conditions: at 1 µM
Tyrosine-protein kinase Fer (Homo sapiens), sequence (P16591 whole entry, looked up): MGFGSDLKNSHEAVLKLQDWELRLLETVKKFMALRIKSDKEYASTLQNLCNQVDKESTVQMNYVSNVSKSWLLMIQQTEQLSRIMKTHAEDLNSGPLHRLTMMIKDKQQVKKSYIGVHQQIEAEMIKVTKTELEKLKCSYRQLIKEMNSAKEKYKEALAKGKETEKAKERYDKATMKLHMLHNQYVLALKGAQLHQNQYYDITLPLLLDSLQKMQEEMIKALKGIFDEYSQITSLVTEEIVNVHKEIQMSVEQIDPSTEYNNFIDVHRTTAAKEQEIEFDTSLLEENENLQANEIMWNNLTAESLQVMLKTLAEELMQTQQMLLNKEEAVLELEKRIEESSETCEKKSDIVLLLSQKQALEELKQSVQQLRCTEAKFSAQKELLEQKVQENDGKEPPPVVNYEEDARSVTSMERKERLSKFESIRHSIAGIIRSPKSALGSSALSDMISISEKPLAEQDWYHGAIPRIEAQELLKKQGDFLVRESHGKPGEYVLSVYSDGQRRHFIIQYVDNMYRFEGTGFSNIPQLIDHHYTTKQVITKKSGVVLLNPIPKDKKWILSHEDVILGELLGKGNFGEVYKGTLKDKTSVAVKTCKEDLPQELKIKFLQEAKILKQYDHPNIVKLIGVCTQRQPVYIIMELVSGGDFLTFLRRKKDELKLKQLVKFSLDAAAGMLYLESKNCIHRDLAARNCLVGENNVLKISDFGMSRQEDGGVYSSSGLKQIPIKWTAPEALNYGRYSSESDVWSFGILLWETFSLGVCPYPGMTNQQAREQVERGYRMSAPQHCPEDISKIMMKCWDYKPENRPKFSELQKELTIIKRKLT

[11] = target: Tyrosine-protein kinase Fes/Fps (Homo sapiens) (UniProt P07332); conditions: at 0.1 µM
Tyrosine-protein kinase Fes/Fps (Homo sapiens), sequence (P07332 whole entry): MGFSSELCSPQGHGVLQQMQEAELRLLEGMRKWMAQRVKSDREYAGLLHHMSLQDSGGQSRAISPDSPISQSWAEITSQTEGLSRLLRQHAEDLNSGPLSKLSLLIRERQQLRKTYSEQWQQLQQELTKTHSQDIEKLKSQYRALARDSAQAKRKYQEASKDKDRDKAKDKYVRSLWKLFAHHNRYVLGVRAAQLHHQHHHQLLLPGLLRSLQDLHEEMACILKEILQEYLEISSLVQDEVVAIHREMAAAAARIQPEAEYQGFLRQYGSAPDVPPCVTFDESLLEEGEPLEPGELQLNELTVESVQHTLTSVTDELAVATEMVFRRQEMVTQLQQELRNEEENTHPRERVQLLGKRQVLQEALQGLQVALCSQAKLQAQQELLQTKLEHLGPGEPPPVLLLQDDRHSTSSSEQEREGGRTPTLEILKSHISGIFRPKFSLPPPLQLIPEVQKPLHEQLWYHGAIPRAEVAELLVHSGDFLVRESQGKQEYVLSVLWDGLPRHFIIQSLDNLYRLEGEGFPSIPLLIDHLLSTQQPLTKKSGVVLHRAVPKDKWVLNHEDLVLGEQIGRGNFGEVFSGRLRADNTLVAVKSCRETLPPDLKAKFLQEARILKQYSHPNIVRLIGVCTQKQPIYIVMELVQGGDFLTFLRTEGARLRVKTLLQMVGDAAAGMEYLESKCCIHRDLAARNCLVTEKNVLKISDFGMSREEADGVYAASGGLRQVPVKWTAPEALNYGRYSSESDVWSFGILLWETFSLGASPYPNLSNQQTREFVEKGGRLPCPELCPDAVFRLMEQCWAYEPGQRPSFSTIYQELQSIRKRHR

[12] = target: Tyrosine-protein kinase Fes/Fps (Homo sapiens) (UniProt P07332); conditions: at 1 µM
[13] = target: Fibroblast growth factor receptor 1 (Homo sapiens) (UniProt P11362); conditions: at 0.1 µM
[14] = target: Fibroblast growth factor receptor 1 (Homo sapiens) (UniProt P11362); conditions: at 1 µM
[15] = target: Fibroblast growth factor receptor 2 (Homo sapiens) (UniProt P21802); conditions: at 0.1 µM
[16] = target: Fibroblast growth factor receptor 2 (Homo sapiens) (UniProt P21802); conditions: at 1 µM
[17] = target: Fibroblast growth factor receptor 3 (Homo sapiens) (UniProt P22607); conditions: at 0.1 µM
Fibroblast growth factor receptor 3 (Homo sapiens), sequence (P22607 23-806 limits assumed): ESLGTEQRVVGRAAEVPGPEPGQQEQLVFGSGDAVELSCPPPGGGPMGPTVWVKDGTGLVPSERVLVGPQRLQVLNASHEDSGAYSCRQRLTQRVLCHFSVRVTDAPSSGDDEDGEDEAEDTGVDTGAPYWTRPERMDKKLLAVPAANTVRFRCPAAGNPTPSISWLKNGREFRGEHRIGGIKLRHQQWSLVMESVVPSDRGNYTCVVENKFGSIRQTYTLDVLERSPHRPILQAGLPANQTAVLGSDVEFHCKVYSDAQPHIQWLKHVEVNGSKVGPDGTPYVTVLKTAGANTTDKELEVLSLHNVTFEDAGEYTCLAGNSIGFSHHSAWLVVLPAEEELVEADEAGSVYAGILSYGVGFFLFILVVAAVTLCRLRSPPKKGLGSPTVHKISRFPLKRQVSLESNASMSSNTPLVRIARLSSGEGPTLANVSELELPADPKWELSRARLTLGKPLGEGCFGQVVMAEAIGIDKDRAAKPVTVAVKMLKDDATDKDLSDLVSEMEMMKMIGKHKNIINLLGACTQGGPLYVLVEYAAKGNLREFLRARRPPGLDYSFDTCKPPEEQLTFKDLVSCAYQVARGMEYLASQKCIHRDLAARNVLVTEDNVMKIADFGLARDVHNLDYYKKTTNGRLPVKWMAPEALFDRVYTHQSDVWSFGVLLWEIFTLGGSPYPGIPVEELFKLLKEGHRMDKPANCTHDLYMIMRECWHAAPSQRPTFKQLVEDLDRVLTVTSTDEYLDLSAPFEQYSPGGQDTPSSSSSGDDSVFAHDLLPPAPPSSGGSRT

[18] = target: Fibroblast growth factor receptor 3 (Homo sapiens) (UniProt P22607); conditions: at 1 µM
[19] = target: Fibroblast growth factor receptor 4 (Homo sapiens) (UniProt P22455); conditions: at 0.1 µM;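 further: values are mean percent inhibition of FGFR4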
Fibroblast growth factor receptor 4 (Homo sapiens), sequence (P22455 22-802 limits assumed): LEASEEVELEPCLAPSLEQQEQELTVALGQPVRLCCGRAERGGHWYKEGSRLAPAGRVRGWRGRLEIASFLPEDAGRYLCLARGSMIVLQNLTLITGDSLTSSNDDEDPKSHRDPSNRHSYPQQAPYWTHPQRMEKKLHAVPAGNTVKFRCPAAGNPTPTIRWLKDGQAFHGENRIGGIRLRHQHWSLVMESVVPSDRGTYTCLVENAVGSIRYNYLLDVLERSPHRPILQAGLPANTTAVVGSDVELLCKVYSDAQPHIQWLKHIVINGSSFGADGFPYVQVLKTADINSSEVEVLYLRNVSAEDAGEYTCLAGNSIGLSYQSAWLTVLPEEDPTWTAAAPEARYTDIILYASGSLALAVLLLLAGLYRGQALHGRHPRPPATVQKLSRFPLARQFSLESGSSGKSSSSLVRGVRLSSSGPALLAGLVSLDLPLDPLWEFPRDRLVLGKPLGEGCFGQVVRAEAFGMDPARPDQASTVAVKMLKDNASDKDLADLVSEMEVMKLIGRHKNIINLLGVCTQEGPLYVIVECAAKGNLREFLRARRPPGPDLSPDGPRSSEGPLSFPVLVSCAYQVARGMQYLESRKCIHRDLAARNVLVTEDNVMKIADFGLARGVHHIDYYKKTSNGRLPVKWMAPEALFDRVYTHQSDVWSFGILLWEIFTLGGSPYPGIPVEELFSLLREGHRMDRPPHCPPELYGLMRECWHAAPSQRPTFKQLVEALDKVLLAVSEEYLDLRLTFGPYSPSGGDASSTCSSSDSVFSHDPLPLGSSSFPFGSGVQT

[20] = target: Tyrosine-protein kinase Fer (Homo sapiens) (UniProt P16591); conditions: at 0.1 µM

Row | SMILES | inhibition [1] | inhibition [2] | inhibition [3] | inhibition [4] | inhibition [5] | inhibition [6] | inhibition [7] | inhibition [8] | inhibition [9] | inhibition [10] | inhibition [11] | inhibition [12] | inhibition [13] | inhibition [14] | inhibition [15] | inhibition [16] | inhibition [17] | inhibition [18] | inhibition [19] | inhibition [20]
1 | CCn1c(-c2nonc2N)nc2c(C#CC(C)(C)O)nc(OC[C@@H](N)c3ccccc3)cc21 | 12.1% | 0.34% | -0.22% | -2.4% | 1.73% | -1.67% | -0.37% | -4.79% | -4.06% | 4.88% | -0.53% | 5.13% | -3.47% | 5.43% | -3.01% | 0.85% | -1.33% | -0.5% | 2.3% | 
2 | COc1cc2ncn(-c3cc(O[C@H](C)c4ccccc4Cl)c(C(N)=O)s3)c2cc1OC | 21.9% | 3.78% | 5.92% | 4.27% | 7.03% | 2.23% | 7.82% | 7.95% | 14% | 16.7% | 3.81% | 5.11% | 4.42% | 29.4% | 12.3% | 44.9% | 9.47% |  | 3.73% | 4.62%
3 | O=C1NC(=O)C(c2ccc(Cl)cc2)=C1Nc1ccc(Cl)c(C(=O)O)c1 | 1.8% | -6.22% | -1.9% | -0.68% | -1.57% | -2.94% | -3.13% | -7.86% | -9.87% | 1.58% | -3.1% | -3% | -0.91% | 2.2% | -2.69% | 2.13% | 1.31% | 2.66% | -0.4% | 1.93%
4 | COc1cccc(-n2ncc3c(N/N=C/c4cccc(F)c4)ncnc32)c1 | 4.03% | 0.95% | -0.77% | -0.91% | 0.63% | 1.57% | -0.99% | 1.08% | 2.68% | 3.05% | 1.31% | 0.83% | -2.97% | -3.18% | -3.24% | -0.48% | 0.54% | -0.4% | -3.35% | 2.76%
5 | CC1=C(C(=O)Nc2ccc3[nH]ncc3c2)C(c2ccc(F)cc2)NC(=O)N1 (stereo not drawn) | 5.02% | 3.4% | 1.2% | -1.65% | 0.92% | -0.29% | -0.74% | 4.16% | 5.19% | 2.17% | 0.59% | 0.3% | -0.9% | 6.58% | 3.51% | 18.4% | 4.3% | 14.7% | 1.22% | 0.09%
6 | CCn1c(-c2nonc2N)nc2cncc(C(=O)N3CCNCC3)c21 | 7.73% | 3.36% | 3.77% | 2.94% | 3.87% | 38.2% | 2.97% | 9.03% | 10.6% | 0.82% | 5.22% | 4.85% | 7.76% | 5.74% | 11.8% | 7.87% | 12.3% | 7.38% | 4.67% | 1.53%
7 | COc1cc2ncn(-c3cc(OCc4ccccc4C(F)(F)F)c(C(N)=O)s3)c2cc1OC | 17.3% | 1.32% | 0.77% | 0.05% | 1.61% | 3.56% | 4.42% | 3.59% | 11.8% | 10.5% | 2.56% | 1.4% | -0.93% | 13% | 2.62% | 20.9% | 6.21% | 18.2% | -3.31% | 3.4%
